Assay outcomes from PubChem.
HCV inh: blocks hepatitis C virus; Huh7.5.1 HCVcc-Cre infection, luciferase reporter, 44 h; Potency, µM (highest dose often 41.8 µM), for inactives: top-dose activity change, negative = inhibition, usual class: inhibitors; 340,000 compounds, 3.4% hits; active = well fitted inhibition curve with a large enough effect; inconclusive = small, poorly fitted or top-dose-only effect, or another doubt; inactive = no such curve, though single readings can be large or run the other way; also: potency is read from the fitted curve at half-maximal effect; % is scaled to controls: 0 for no effect and ±100 for the full control effect
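A cell-based infection assay in which seeded cells (1,000 per well) receive test compound after 4 h, are inoculated with HCVcc-Cre at approximately 0.5 moi, and are incubated 44 h before luminescence detection.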
Shiga toxin inh: Shiga toxin inhibition; inhibition, % at 38.7 µM; 290,000 compounds, 9.2% hits; AID 2315; Vero cells, Shiga toxin protein synthesis inhibition reporter; in the data active = inhibition mostly above about 28%, no sharp cut-off; inactive = mostly below about 43%; also: 0% is about no effect
Lassa entry inh: blocks Lassa virus binding to or entry into cells; Potency, µM (doses to about 37.9 µM), inactives show top-dose activity change, negative = inhibition, usual class: inhibitors; Lassa virus pseudotype entry inhibition, cell reporter; 300,000 compounds, 1.2% hits; AID 540256; calls by dose curve; tested in HEK293 cells; also: potency is read from the fitted curve at half-maximal effect; % is scaled to controls: 0 for no effect and ±100 for the full control effect; nearly all actives have a fitted effect of over 50% in size
CHX counter: affects cycloheximide protein synthesis inhibition readout, counter-screen; cell reporter, cycloheximide protein synthesis inhibition counterscreen; max response, %; 300,000 compounds, 12% hits; AID 2314; in the data active = max response mostly above about 13%, no sharp cut-off; inactive = mostly below about 14%; also: read at 38.3 µM for the half of the compounds with a filed dose; 0% is about no effect
FMDV inh: blocks foot and mouth disease virus; FMDV antiviral cell-based qHTS; 410,000 compounds, 1.2% hits; AID 1159524; Potency, µM (doses to about 57.9 µM), for inactives: at the top dose activity change, negative = inhibition, actives largely listed as inhibitors; calls by dose curve; tested in HEK293T cells; also: read-out not given here; potency is read from the fitted curve at half-maximal effect; % is scaled to controls: 0 for no effect and ±100 for the full control effect; nearly all actives have a fitted effect of over 45% in size
MARV entry inh: Marburg virus entry inhibition; Marburg virus pseudotyped entry inhibition, cell reporter; Potency, µM (series often up to 37.8 µM), inactives show at the top dose activity change, negative = inhibition, most hits filed as inhibitors; 300,000 compounds, 1.8% hits; calls by dose curve; tested in HEK293 cells; also: potency is read from the fitted curve at half-maximal effect; % is scaled to controls: 0 for no effect and ±100 for the full control effect
Active calls of the source: *; ? = inconclusive; · = no result given; + = active, no number; [ ] = another dose, or the depositor's remark. This is a sample that favours compounds with a hit; in the whole collection about 13% have one here.

SMILES	HCV inh	Shiga toxin inh	Lassa entry inh	CHX counter	FMDV inh	MARV entry inh
COCCNC(=O)c1n[nH]c2ccccc12	4%	57	-2%[46.1 µM]	31*	-1%	?
O=C(NCCCNC(=O)c1cc(Cl)ccc1Cl)c1cnccn1	0%	-4	2%[46.1 µM]	-2	6%	-6%[46.1 µM]
Cc1cn(-c2ccc(Br)cc2)[nH]c1=O	5%	64*	6%	39*	·	-3%
Cc1ccc(-c2nnc(CSc3nncn3N)o2)cc1	30%	35	4%	19*	10%	?
CCN1C(=O)c2ccc(C(=O)NCc3ccc4c(c3)OCO4)cc2C1=O	15%	13	11%	-1	2%	?
CCOC(=O)c1[nH]c2ccccc2c1NC(=O)C(CC)CC	-9%	-3	·	-2	-13%	·
N#C/C(=C\c1ccc(N2CCOCC2)o1)c1ccccc1	11µM*	31	?	34*	·	?
CC1c2nc3ccccc3n2C(CC(=O)NC2CC2)C(=O)N1Cc1ccccc1 (stereo not drawn)	7%	-1	·	10	-21%	·
Clc1ccc(-c2ccnc3nc(N4CCOCC4)nn23)c(Cl)c1	-14%	·	27%	·	-17%	-3%[46.1 µM]
Cc1ccc(O)c(Nc2c3ccccc3nc3ccccc23)c1	10µM*	33*	?	21*	?	?
CCn1nnnc1SCC(=O)Nc1nc2ccc(OC)cc2s1	?	+	-15%	25*	30%	2%[46.1 µM]
COC(=O)C1=C(N)Oc2cc(C)[nH]c(=O)c2C1c1cc(OC)c(OC)c(OC)c1 (stereo not drawn)	31%	-5	-11%	-4	-13%	?
O=C(NCc1cccc(C(F)(F)F)c1)C1CC(c2ccccc2F)=NO1 (stereo not drawn)	-10%	·	·	·	-5%	·
O=C(Cc1cccs1)NCc1cc(Cl)cc(Cl)c1	16%	52*	?	44*	11%	?
CC(C)(C)c1nnc(SCC(=O)c2ccccc2)n(N)c1=O	-10%	63*	2%	57*	10%	?
COc1cc(OC)c(OC)cc1/C=C1\CC(C)C/C(=C\c2cc(OC)c(OC)cc2OC)C1=O (stereo not drawn)	?	4	·	-1	13µM*	·
O=C(OCC(=O)N1CCN(c2ccccc2)CC1)c1ccc(Cl)cc1[N+](=O)[O-]	-10%	·	17%	·	-7%	0%
CCc1ccc(NC(=O)CCS(=O)(=O)c2ccc3c(c2)CCN3C(C)=O)cc1	?	-2	-14%[46.1 µM]	-3	-18%	-1%[46.1 µM]
O=C(c1cnc(-c2ccccc2)s1)c1ccc(Cl)cc1Cl	-24%	10	4%	12	19%	-3%
COc1ccc(N2C(=O)/C(=C/c3cccs3)NC2=S)cc1	7%	22*	0%	-1	-9%	?
Cc1ccc(NC(=O)c2ccc(-n3cccn3)c([N+](=O)[O-])c2)cc1	?	22	-20%	21*	-4%	8%
CCC(=O)n1nc(NCc2ccccc2OC)nc1NCc1ccccc1OC	11µM*	19	?	-2	?	?
CCOC(=O)C1(C)CCCN(C(=O)c2ccc(OC)cc2OC)C1 (stereo not drawn)	·	·	·	·	-10%	·
O=C(Nc1ccccn1)c1ccc2c(=O)n3c(nc2c1)CCCCC3	-15%	·	·	·	-19%	·
CCN1CCCC1CNC(=O)c1ccc(Sc2ccccc2Cl)c([N+](=O)[O-])c1 (stereo not drawn)	5.6µM*	-19	-21%	-3	-21%	?
SMILES	HCV inh	Shiga toxin inh	Lassa entry inh	CHX counter	FMDV inh	MARV entry inh
Cc1ccc(C(=O)N2CC(C)SC2=Nc2cccc(S(=O)(=O)N(C)C)c2)cc1 (stereo not drawn)	-12%	-11	3.2µM*	-6	-19%	-12%
O=C(CCC1CCCC1)Nc1cccc(Cc2ccncc2)c1	6%	-4	-5%[46.1 µM]	3	-7%	23%[46.1 µM]
CCOC(=O)c1nn(-c2ccc(Cl)cc2)c2nnc(Cc3ccc(C)cc3)c(=O)n12	6%	-2	-18%	-1	0%	3%
O=C(CC[C@H]1O[C@@H](n2ccc(=O)[nH]c2=O)[C@H](O)[C@@H]1O)N1CCN(c2ccccn2)CC1	·	·	·	·	-6%	·
CC1(C(=O)NS(=O)(=O)c2cccc(OC(F)F)c2)CCN1C(=O)CC1CCCC1 (stereo not drawn)	·	·	·	·	-8%	·
CC(C)=CCCC1(C)C=Cc2c(O)c3c(c(CC=C(C)C)c2O1)OC12C(=CC4CC1C(C)(C)OC2(C/C=C(/C)C(=O)O)C4=O)C3=O (stereo not drawn)	·	·	·	·	5.6µM*	·
Cc1ccsc1C(=O)OCc1csc(-c2ccccc2)n1	-7%	102*	?	26*	-52%	?
CC(C)[C@H](NC(N)=O)C(=O)Nc1cccc(S(=O)(=O)NC2=NCCCCC2)c1	?	·	1%	·	-8%	15%
CC(C)=CC(=O)O[C@H]1[C@@H]2[C@H](C)C(=O)O[C@@H]2C[C@@H](C)[C@@H]2[C@@H](O)CC(=O)[C@]21C	20%	-5	·	-7	?	·
O=C1c2ccccc2C(=O)N1CC(O)Cn1nnc2ccccc21 (stereo not drawn)	14%	-4	-13%	-1	-15%	9%
COC(=O)N/N=C/c1cccnc1	0%	-7	2%	-4	-9%	9%
Cc1ccc(NC2=NCC(Cc3ccc(Br)cc3)S2)cc1 (stereo not drawn)	?	26	?	6	-12%	?
Cn1c(/C=C/c2cccc(Br)c2)nc2ccccc2c1=O	-85%	80*	?	46*	9%	10µM*
O=C(Cn1ncc2c3ccccc3n(Cc3ccccc3)c2c1=O)NCc1ccco1	-9%	-8	·	1	-10%	·
CSc1ccc(CN(C)CC(=O)Nc2ccccc2Br)cc1	?	-9	-12%	-5	-30%	-19%
O=C(Nc1ccccc1C(F)(F)F)c1noc2c1CCCCC2	·	·	23%[46.1 µM]	·	1%	?
CCCS(=O)(=O)NC(=O)C1(C)CCCN(C(=O)c2c(C)noc2C)C1 (stereo not drawn)	·	·	·	·	-16%	·
COc1ccccc1OCC(=O)Nc1ccc2c(c1)C(=O)N(CC1CCCO1)C2=O (stereo not drawn)	11%	24	?	1	?	?
COc1cc([N+](=O)[O-])ccc1NC(=O)NCc1cccnc1	-17%	-13	·	-2	-9%	·
O=C(CCCN1C(=O)c2cccnc2Oc2ccc(Cl)cc21)NCc1ccc(F)cc1	·	·	14%[46.1 µM]	·	-16%	·
CCCNCc1nnc(-c2ccccc2Cl)o1	13%	32	?	7	29%	?
CCS(=O)(=O)c1nc(S(=O)(=O)c2ccc(C)cc2)c(NC(C)c2ccccc2)s1 (stereo not drawn)	·	·	?	·	36%	?
O=C(Nc1ccc(F)cc1F)c1cc2ccccc2oc1=O	11%	53*	·	20*	26%	·
COc1ccc(/C=C2\CCCC3C2=NN(C(=O)COC(=O)CNC(=O)c2ccccc2)C3c2ccc(OC)cc2)cc1 (stereo not drawn)	0%	-3	?	-5	-11%	?
CCc1ccc(NC2=NCC(c3ccccc3)S2)cc1 (stereo not drawn)	?	82*	-9%	58*	29%	-29%[46.1 µM]
CC(C)c1nc(C(=O)N2CCc3c([nH]c4ccccc34)C2c2ccccn2)cs1 (stereo not drawn)	7%	-1	?	9	-13%	?
COc1ccc(OC)c(CCNC(=O)c2cccc(NC(=O)C3=C(C)OCCS3)c2)c1	11µM*	-13	·	-11	-2%	·
O=[N+]([O-])c1cccnc1NCCc1c[nH]c2ccccc12	?	68*	·	31*	54%	·
